A selection: hits, their analogues and other compounds. The true share with any hit is near 3%.
Sm TGR block – inhibitors of Schistosoma mansoni thioredoxin glutathione reductase; Q962Y6; purified TGR, DTNB reduction, TNB absorbance 405 nm; Potency, µM (doses to about 114 µM), without a hit: at the highest dose activity change, negative = inhibition, actives largely listed as inhibitors; hit rate 3% among 360,000; AID 485364; active means well fitted inhibition curve with a large enough effect; inconclusive means small, poorly fitted or top-dose-only effect; inactive means no such curve, though single readings can be large or run the other way; further: on the % scale 0 is the no-effect control and ±100 the full control effect; nearly all actives have a fitted effect of over 60% in size
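Kinetic colorimetric format: TGR-catalysed, NADPH-driven DTNB reduction monitored via TNB absorbance. Enzyme dispensed at 20 nM; compound exposure 15 min at room temperature before reaction start.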
SARS PLP yeast – blocks SARS-CoV papain-like protease in a yeast assay | S. cerevisiae expressing SARS-CoV PLpro, growth rescue | Potency, µM (top dose mostly 32.9 µM), inactives show at the highest dose activity, positive = growth rescue, usual class: activators | hit rate 0.19% among 330,000; calls by dose curve; further: 0% is about no effect; nearly all actives have a fitted effect of over 55% in size
Starred values were filed as active, the others as inactive; ? = inconclusive; / = no result shown. Potency means the concentration at half of the fitted maximal effect.

SMILES | Sm TGR block | SARS PLP yeast
CCOC(=O)c1ccc(NC(=O)c2cc3c(n(-c4ccc(C)cc4)c2=O)CC(C)(C)CC3=O)cc1 | -6% | /
CCOC(=O)c1c(C)[nH]c(C(=O)OC)c1CCC(=O)OC | -5% | -4%
CCc1cccc(NC(=O)c2ccc(CN3C(=O)C(C)=C(c4ccc(OC)cc4)S3(=O)=O)cc2)c1 | -6% | /
CCOc1c(Br)cc(C2CC(=O)Nc3cc4c(cc32)OCO4)cc1OC (centres undefined) | -2% | /
Cc1cccc(NC2=C(Cl)C(=O)OC2OC(=O)c2ccco2)c1 (centres undefined) | 14µM* | 1%
CC(C)c1nnc(NC(=O)c2nc(S(=O)(=O)Cc3ccccc3F)ncc2Cl)s1 | 32µM* | 0%
Cc1ccc(S(=O)(=O)c2nc(-c3ccc(F)cc3)oc2SCC(=O)c2ccccc2)cc1 | -3% | /
CCn1nc(NC(=O)c2ccco2)c2cc3cc(C)ccc3nc21 | -35% | -4%
O=C(O)CCc1ccc(-c2ccc(Cl)cc2)n1Cc1ccco1 | 40µM* | -7%
Cc1cc2nc(-c3ccc(SCC(=O)N4CCN(C(=O)c5ccco5)CC4)nc3)[nH]c2cc1C | 10µM* | -7%
O=[N+]([O-])c1ccc2c(c1)nc1n2CCN(C2CCCCC2)C1 | 35µM* | 0%
CC(C)C1NC(C(=O)O)Cc2c1[nH]c1ccccc21 (centres undefined) | ? | -4%
C=CCc1cc(C=C2C(=O)NC(=O)NC2=O)cc(OC)c1OCc1ccc(C(=O)O)cc1 | ? | 1%
CCOC(=O)c1c(NC(=O)c2cc(-c3ccccc3OC)on2)sc(C)c1C | -7% | /
CCOc1ccccc1NC(=O)c1ccc(F)c(S(=O)(=O)N2CCN(c3ccc(F)cc3)CC2)c1 | 4% | /
Cc1ccc(-n2ncc3c(Nc4cccc(C(F)(F)F)c4)ncnc32)cc1C | 21% | /
Cc1ccc2sc(N(Cc3cccnc3)C(=O)CCS(=O)(=O)c3ccccc3)nc2c1C | 35µM* | /
CN1C/C(=C\c2ccc(N3CCOCC3)cc2)C(=O)/C(=C/c2ccc(N3CCOCC3)cc2)C1 | ? | 10µM*
CCCOc1ccc(N2C(=O)CC(N3CCN(CCN=CC4=C(O)CC(C)(C)CC4=O)CC3)C2=O)cc1 (centres undefined) | / | -5%
O=C1c2oc3ccccc3c(=O)c2C(c2ccccc2)N1Cc1ccc2c(c1)OCO2 (centres undefined) | 2% | /
Cc1ccc(-n2nc(C)c3c(C(F)(F)F)cc(-c4cccnc4)nc32)cc1C | -22% | /
Cc1cc(C)cc(NC(=O)CSc2nnc(CNC(=O)c3c(F)cccc3Cl)o2)c1 | 3% | /
O=C1NC(=O)N(Cc2ccc(F)cc2)C(=O)/C1=C\C=C\c1ccco1 | 7.9µM* | -3%
O=C(CSc1nnc(-c2cccnc2)o1)c1cc2ccccc2oc1=O | ? | -1%
Cn1c(C(=O)N2CCOCC2)cc2c(=O)n3ccccc3nc21 | -25% | 1%
SMILES | Sm TGR block | SARS PLP yeast
COc1cc(OC)cc(C(=O)Nc2ccc3nc(N4CCC(C)CC4)cc(C)c3c2)c1 | 10% | /
CCOc1ccc(Cl)cc1C(c1c(C)[nH][nH]c1=O)c1c(C)[nH][nH]c1=O | ? | -2%
O=C(N/N=C/c1ccc2c(c1)OCO2)c1ccc2c(c1)OCCO2 | -13% | 2%
O=C(NCC1CCN(Cc2ccccc2Cl)CC1)c1cc2ccc3cccnc3c2[nH]1 | 2% | /
CCOC(=O)N1CCN(C(=O)CCC(=O)c2ccc(OCC)cc2)CC1 | -1% | 5%
CCOc1ccc2[nH]c(=O)c(CN(Cc3nnnn3Cc3ccco3)C3CCCCC3)cc2c1 | 5.6µM* | -2%
CCOC(=O)NC1(Nc2ccc(Cl)cn2)Oc2ccccc2O1 | 7.1µM* | 1%
COCCN(CC1CCCN(C2Cc3ccccc3C2)C1)C(=O)CSC (centres undefined) | 32µM* | -5%
Cc1ccc(C)c(N2CCN(CCCNC(=O)c3cnn(-c4ccc(F)cc4)c3C3CCN(C(=O)OC(C)(C)C)CC3)CC2)c1 | 5% | /
COc1ccc(C(=O)Nc2nc3n(n2)C(c2ccc(Cl)cc2)C=C(c2ccccc2)N3)cc1OC (centres undefined) | 22µM* | /
CCCSc1oc(-c2cccs2)nc1S(=O)(=O)c1ccc(C)cc1 | 10% | /
CCCCC(=O)N/N=C/c1c(O)n(C2CC2)c(=S)[nH]c1=O | -6% | 3%
O=C(O)c1cc(-c2ccccc2)n[nH]1 | -2% | 18%
O=C1NC(=O)C(=Cc2coc3ccccc3c2=O)C(=O)N1 | 16µM* | -2%
CC1(C)CC(=O)CC(C)(C)N1OC(=O)c1ccco1 | -4% | 1%
O=C(NCc1ccco1)c1ccc(S(=O)(=O)c2cccc(S(=O)(=O)N3CCOCC3)c2)cc1 | 50µM* | ?
Cc1ccc(S(=O)(=O)c2nc(-c3ccco3)oc2SCC(=O)NCC2CCCO2)cc1 (centres undefined) | 35µM* | 4%
CCSc1oc(-c2ccco2)nc1S(=O)(=O)c1ccc(F)cc1 | 14µM* | -5%
COc1ccccc1C1C(C(=O)Nc2ccccc2)=C(C)Nc2nc(-c3ccccc3)nn21 (centres undefined) | 6% | /
Cc1ccc(S(=O)(=O)c2nc(-c3ccccc3F)oc2NCc2ccccc2)cc1 | 48% | /
CC(=O)Nc1nc(-c2ccccc2)cc(-c2ccco2)c1C#N | ? | 3%
COC(=O)c1ccc(OC(=O)/C=C/c2ccco2)cc1 | -21% | 2%
COc1ccc(NC(=O)Cn2cc(S(=O)(=O)c3ccccc3)c(=O)c3cc(C)ccc32)cc1Cl | 2% | /
O=C(COc1ccccc1F)OCc1cc(=O)n2nc(C3CC3)sc2n1 | -4% | /
CCOc1ccc(NC(=O)c2nc(S(=O)(=O)Cc3ccccc3F)ncc2Cl)cc1 | 7.1µM* | /
SMILES | Sm TGR block | SARS PLP yeast
CCc1nnc(NC(=O)CSc2nc3c([nH]c4ccccc43)c(=O)n2-c2ccc(F)cc2)s1 | 1% | /
COc1cc(/C=C/c2nc(C#N)c(N3CCCCC3)o2)cc(OC)c1OC | 2% | /
CC(C)n1c(SCC(=O)NCc2ccco2)nnc1C1CC1 | 18µM* | 1%
Cc1ccc(NC(=O)CN(C)C(=O)c2cc(-c3ccco3)nc3ccccc23)cc1 | 6.3µM* | 2%
CCC1(C)NC(C(=O)O)Cc2c1[nH]c1ccccc21 (centres undefined) | 35µM* | 3%
O=CC(Br)P(=O)(N1CCOCC1)N1CCOCC1 (centres undefined) | 45µM* | 0%
O=C(NC(=S)N1CCCc2ccccc21)c1ccco1 | 28µM* | 0%
COCCN(CC1CCCN(C2Cc3ccccc3C2)C1)C(=O)CCSC (centres undefined) | ? | 1%
COc1ccc(NC(=O)C(CC(C)C)NC(=O)C2CCCCC2)cc1 (centres undefined) | -12% | /
Cc1ccc(NC(=O)CCc2ccc(C)o2)cc1 | 7% | -2%
Cc1c2cnn(CC(=O)Nc3cccc(C(F)(F)F)c3)c(=O)c2c(C)n1Cc1ccccc1Cl | -6% | /
CN(C(=O)c1cc(-c2ccccc2O)on1)c1ccccc1 | 4% | /
O=C(Nc1nc2c(F)cccc2s1)c1ccco1 | -2% | -14%
COc1ccc(C(=O)NC(=S)Nc2cccnc2)cc1Cl | ? | -18%
CCN1CCN(C(=O)CCc2nnc(CCc3c[nH]c4ccccc34)o2)[C@@H](C)C1=O | ? | -4%
O=C(/C=C/c1ccco1)Nc1nnc(-c2ccco2)s1 | -22% | 0%
Cc1cn2c(=O)cc(COC(=O)c3ccc(NC(=O)c4ccccc4C)cc3)nc2s1 | 0% | /
CC1CCCCN1C(=O)CCc1nnc(Cc2c[nH]c3ccccc23)o1 (centres undefined) | 35µM* | -1%
O=C(/C=C/c1ccc(F)cc1)Nc1nc2n(n1)C(c1ccc(Cl)cc1)C=C(c1ccccc1)N2 (centres undefined) | -4% | /

Screening results as filed in PubChem BioAssay.
